TGFb SMAD3 inh: inhibitors of TGF-b signaling; 1.2% of 410,000 active; HepG2 CAGA-GFP TGF-b/SMAD3 reporter, GFP fluorescence, 18 h; TGF-beta stimulated, 500 pg/mL final; Potency, µM (series often up to 46.1 µM), for inactives: at the top dose activity, negative = inhibition, hits mostly inhibitors; AID 588855; also: % is scaled to controls: 0 for no effect and ±100 for the full control effect; nearly all actives have a fitted effect of over 65% in size
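HEPG2 CAGA-GFP reporter cells (1000/well, DMEM with 1% FBS) received compounds, then recombinant TGF-beta at 500 pg/mL final for 18 hours at 37 degrees C. Per-cell GFP summed per well was normalised to unstimulated and stimulated DMSO controls before curve fitting.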
DT40 TDP1 no CPT: qHTS for Inhibitors of human tyrosyl-DNA phosphodiesterase 1 (TDP1): qHTS in cells in absence of CPT | DT40 Tdp1-/- hTDP1 cells, no CPT, ATP luminescence, 48 h | Potency, µM (top dose mostly 46.2 µM), for inactives: top-dose activity change, negative = growth inhibition, usual class: inhibitors | 15% of 420,000 active | AID 686978, 2013; also: % is scaled to controls: 0 for no effect and ±100 for the full control effect; nearly all actives have a fitted effect of over 55% in size
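A cellular qHTS used chicken DT40 cells lacking endogenous Tdp1 but carrying stably transfected human TDP1. Compounds were applied without camptothecin, and cell growth kinetics were judged by ATP-dependent luminescence after ≥48 hr.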
DT40 TDP1 CPT: growth inhibition of DT40 Tdp1-/-;hTDP1 cells with camptothecin (screen for TDP1 inhibitors); chicken DT40 Tdp1-/-;hTDP1 cells + 20 nM CPT, ATP luminescence, 48 h; Potency, µM (series often up to 46.2 µM), inactives show top-dose activity change, negative = growth inhibition, most hits filed as inhibitors; 12% of 420,000 active; also: % is scaled to controls: 0 for no effect and ±100 for the full control effect; nearly all actives have a fitted effect of over 55% in size
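Chicken DT40 Tdp1-/- cells complemented with human TDP1, 400 cells/well, exposed to compounds plus 20 nM camptothecin for at least 48 h at 37 C; viability read as ATP content by CellTiter-Glo luminescence.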
HepG2 viability: kills HepG2 cells in TGF-b inhibitor counter-screen. HepG2 CAGA-GFP viability, ATP luminescence, 18 h. AID 588856. Potency, µM (highest dose often 46.1 µM), for inactives: top-dose activity change, negative = cytotoxicity, most hits filed as cytotoxic. 0.76% of 410,000 active
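HepG2 CAGA-GFP cells (1000/well, DMEM with 1% FBS) received compound, then TGF-beta at 500 pg/mL final, and were incubated 18 hours at 37 degrees C. Viability was read by CellTiter-Glo luminescence. Media-only wells were set as complete cell-killing and DMSO as no toxicity.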
HT1080-NT tox: kills 2HG-producing HT-1080-NT fibrosarcoma cells | HT-1080-NT fibrosarcoma viability, CellTiter-Glo ATP luminescence, 48 h | Potency, µM (doses to about 46.1 µM), for inactives: at the top dose activity, negative = less viability, hits mostly cytotoxic | 1.6% of 360,000 active;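 also: NT is the 2HG producing partner of a matched IDH1 knockdown line; 0% = DMSO-treated cells and -100% = media-only wells without cells; nearly all actives have a fitted effect of over 55% in size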
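Fibrosarcoma NT cells, 750 per well in 5% FBS RPMI, were exposed to compound for 48 hours. Viability: CellTiter-Glo luminescence.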
HT1080 IDH1KD tx: toxicity to HT-1080 IDH1 knockdown cells (counter line). HT-1080 IDH1 knockdown viability, ATP luminescence, 48 h. AID 686971. 2% of 360,000 active. Potency, µM (titrated, usually from 46.1 µM), without a hit: top-dose activity, negative = toxicity, hits mostly cytotoxic;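 also: 0% = DMSO wells and -100% = cell-free medium wells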
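Cytotoxicity counter-line: IDH1KD HT-1080, 48 h, CellTiter-Glo. Curves classed by r2, magnitude and activity.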
Active calls of the source: *; ? = inconclusive; . = no result given. This is a sample that favours compounds with a hit; in the whole collection about 17% have one here. Calls follow the shape of the dose curve; as a rule, active = well fitted curve in the direction sought with a large enough effect; inconclusive = small, poorly fitted or top-dose-only effect, or another doubt; inactive = no such curve, though single readings can be large; an effect the other way counts as inactive or inconclusive. Potency is read from the fitted curve at half-maximal effect.

SMILES	TGFb SMAD3 inh	DT40 TDP1 no CPT	DT40 TDP1 CPT	HepG2 viability	HT1080-NT tox	HT1080 IDH1KD tx
Cc1cc(Br)c(OCc2ccc(C(=O)N/N=C3\CC4CC=CC34)cc2)c(Br)c1 (stereo not drawn)	7%	15µM*	-29%	-24%	-25%	?
Cc1cc(C)cc(N2C(=O)CC(Sc3ncn[nH]3)C2=O)c1 (stereo not drawn)	0%	1.5µM*	2.6µM*	-8%	-8%	-2%
N#CCNC1CC(=O)N(c2ccccc2)C1=O (stereo not drawn)	6%	-5%	4%	0%	3%	-2%
COc1ccc(C(=O)OCc2c(-c3ccccc3)ncc3ccccc23)cc1	0%	?	16µM*	0%	-15%	-17%
Cc1ccc(CNc2nc(N)c([N+](=O)[O-])c(Nc3ccc(F)cc3)n2)cc1	3%	-2%	?	-34%	4%	10%
COc1ccc(CNC(=O)C(=O)Nc2c3c(nn2-c2ccccc2)CSC3)cc1	14%	?	?	-2%	.	.
Cc1ccc(NC(=O)c2cc(S(=O)(=O)N3CCc4ccccc43)ccc2F)cc1Cl	13%	5.8µM*	4.1µM*	1%	.	.
CN(C)S(=O)(=O)N1CCCC(C(=O)c2ccc(C(F)(F)F)cc2)C1 (stereo not drawn)	0%	?	-20%	-13%	-7%	-6%
Cc1ccc(N2C(=O)CC(N3CCN(c4ccccn4)CC3)C2=O)cc1 (stereo not drawn)	1%	33%	-8%	-11%	11%	16%
Cc1ccc(N2CC(NC(=O)c3ccc(S(=O)(=O)N4CCOCC4)cc3)CC2=O)cc1C (stereo not drawn)	-2%	?	?	-26%	.	.
CCOC(=O)c1c(CN2CCCCC2)n(C)c2cc(Br)c(O)cc12	-7%	9.2µM*	2.3µM*	-21%	0%	-6%
COc1ccc(C(=O)/C=C/c2ccc(OC)c(Cn3nnc4ccccc43)c2)cc1	-57%	21µM*	18µM*	-6%	-20%	-28%
OC(COC(c1ccc(F)cc1)c1ccc(F)cc1)CN1CCCC(C(F)(F)F)C1 (stereo not drawn)	2%	?	3%	5%	0%	8%
Cc1ccc(NC(=O)CC(C)S(=O)(=O)c2ccc3c(c2)NC(=O)CO3)cc1Cl (stereo not drawn)	-22%	21µM*	-7%	-21%	.	.
COc1ccc(/C=N\NC(=O)c2nn(C)cc2Cl)cc1CN1CCOCC1	4%	-7%	21%	15%	17%	19%
O=C(Nc1ccc(Oc2cccc(C(F)(F)F)c2)nc1)c1cccs1	?	16µM*	21µM*	-43%	-19%	?
CCO[C@@H]1OC(C(N)=O)=C[C@H](c2coc3ccccc3c2=O)[C@H]1CCCO	11%	-5%	16%	-3%	0%	4%
Cc1ccc(Cn2nnnc2CN2CCC(c3nc4ccc(Cl)cc4[nH]3)CC2)cc1	-24%	2.3µM*	2.6µM*	1%	-11%	?
COCCCN(C(=O)CSCC(=O)Nc1ccc(C)cc1)c1c(N)n(Cc2ccccc2)c(=O)[nH]c1=O	-11%	-9%	26%	0%	0%	0%
CC(C)(C)OC(=O)NCCCC[C@H](NC(=O)c1nc[nH]c1C(=O)NCc1ccccc1)C(=O)OC(C)(C)C	?	?	?	-2%	-16%	?
Cc1cc(C)n(CC(=O)N/N=C/c2cc([N+](=O)[O-])ccc2O)n1	-11%	15µM*	21µM*	1%	?	?
COc1ccc(C(NC(=O)c2ccc(-c3ccccc3)cc2)c2ccccc2)cc1 (stereo not drawn)	13%	13µM*	13µM*	1%	-2%	-3%
COc1ccc(NC(=O)CSCC(=O)Nc2ccccc2C(=O)N2CCCCC2)cc1	0%	-6%	-9%	-6%	-1%	11%
CCCCCCCCN1[C@@H](CC(=O)O)c2ccc(/C=C/C(=O)O)cc2S1(=O)=O	8%	?	?	12%	.	.
COc1ccc(NC(=O)C2CCN(S(=O)(=O)c3cccc4nonc34)CC2)cc1	11%	-17%	1%	5%	-17%	-5%
SMILES	TGFb SMAD3 inh	DT40 TDP1 no CPT	DT40 TDP1 CPT	HepG2 viability	HT1080-NT tox	HT1080 IDH1KD tx
COc1cccc2sc(=NC(=O)CS(=O)(=O)c3ccccc3)n(C)c12	0%	15µM*	?	-9%	2%	13%
COc1ccc(NS(=O)(=O)c2cc(NC(=O)C3=NN(c4ccccc4)C(=O)CC3)ccc2C)cc1	-3%	-27%	?	-33%	-2%	-27%
COc1ccc(OC)c(CN2C(=O)c3ccccc3C2c2nnnn2C2CCCC2)c1 (stereo not drawn)	.	16µM*	?	.	1%	16%
CCN(C[C@H]1N[C@@](CC)(C(=O)OC)[C@H]2C(=O)N(Cc3ccccc3)C(=O)[C@@H]12)C(=O)COc1ccccc1	1%	?	?	2%	4%	6%
COc1cc(-c2cc3nc(NCCOc4ccccc4)ccn3n2)cc(OC)c1OC	?	2.3µM*	2.6µM*	-48%	21µM*	9.2µM*
CCN(CC)CCCNC(=S)N1CCN(c2nc(-c3ccccc3)cs2)CC1	?	18µM*	?	-74%	16µM*	23µM*
CCCCn1c(N)c(N(CCOC)C(=O)c2ccc3c(c2)OCCO3)c(=O)[nH]c1=O	0%	9%	10%	-21%	10%	12%
CCc1ccc(NS(=O)(=O)c2ccc(OC)c3ncccc23)cc1	6%	-6%	?	-1%	-15%	-15%
O=[N+]([O-])c1cccc(-c2csc(N/N=C/c3cccc(O)c3)n2)c1	1%	21µM*	?	-1%	?	18µM*
Cc1cc(CNC(=O)c2cc(-c3ccccc3)nc3ccccc23)nn1C	-7%	21µM*	?	-3%	-3%	-1%
COc1cccc(-c2ncc3ccccc3c2COC(=O)c2ccc(F)cc2)c1	0%	21µM*	?	-1%	-2%	-17%
Cc1csc(NC(=O)C2(C)CCN2C(=O)C(C)C)c1C#N (stereo not drawn)	-12%	8.2µM*	8.2µM*	7%	1%	1%

Bioassay records: PubChem, National Center for Advancing Translational Sciences (NCATS)
